# Measured values published in the OligoGym collection.
# Biological target: CIAPIN1
# Test: pooled miR-30 sensor sort-seq; sequence = guide strand
# Conditions: shRNA
# Note: reference of the scale not given here.
row,Sequence,sensor-assay potency score (higher = more potent)
1,TTGTGAGCCACTTGACTCGTGT,-0.0962
2,TTGTTATCTACAGCTGTCTCTA,-0.353
3,TAAGCTGCCTAGAAGAACCCAC,0.616
4,TCTCAGAGTGAACAAATCCAGA,-1.26
5,TGTGATCTGAACAAACAGCAGG,-0.776
6,TAACGCTTGAAGCTTATCCACC,-1.25
7,TTAGATGCTGTCTTCACTTTGC,-0.0905
8,TTAACATAAATGACAACAGGAC,-0.72
9,TTGACTTCTCTTTTTCCAGTTC,-0.361
10,TGGAGTAAACTAACAACTCTGA,-0.493
11,TTCTTCAGGACACACTCCCTTC,-0.89
12,TGGTCTTTTGATACACAGCAGC,-1.52

# Biological target: CIR1
# Test: as above
# Conditions: shRNA
row,Sequence,sensor-assay potency score (higher = more potent)
1,TTGTTCTTTAAGATATTGCTGC,-0.164
2,TTCTTCATGAAGCTTTCTCTTC,-0.59
3,TTCTCTTCTTAGACTTGTCCTT,-0.317
4,TATCATATGATATTTTCTGTTC,-0.717
5,TAGACTTGTCCTTCTCTTCAGA,-0.159
6,TTTGTGTTTACTTCTGCTCTTC,0.203
7,TTTATTGTTACTCTCACTCTCA,0.426
8,TTCTTTAAGATATTGCTGCATC,-0.396
9,TCTCTTCTTAGACTTGTCCTTC,-0.0367
10,TACTGCTTTCTGAAGTCTCAGT,-0.586
11,TTTTCTTCTCCAGTCGATCTAA,-0.412
12,TTTCGTTTCAGTGCAAACCCAC,-0.179

# Biological target: CIRBP
# Test: as above
# Conditions: shRNA
row,Sequence,sensor-assay potency score (higher = more potent)
1,TCCGTACTTTGAGAAGACCTGC,-0.634
2,TAACTGTCGTAACTGTCTCTGT,0.0429
3,ACTGTCGTAACTGTCTCTGTAG,-0.226
4,TTCAGAGATCTGTCCGTACTTT,0.15
5,TCACTGTAGCCACCACTCTGAC,-1.45
6,TAACTGTCTCTGTAGGACCCGC,-0.935
7,TAGTAGTCTCTGGAGCCTCCGT,-1.12
8,ATCCTTAGCGTCGTCAATGTTC,-1.29
9,TGTCTTTCACAACCACCACTTC,-0.854
10,TCGTCAATGTTCTCAAAGGTGA,-0.799
11,AACTGTCGTAACTGTCTCTGTA,0.0143
12,TCTTTCACAACCACCACTTCAG,-0.118
13,TTTCACAACCACCACTTCAGAG,-0.729
14,TTAGCGTCGTCAATGTTCTCAA,-0.0271
15,TTGCCTGCCTGGTCTACTCGGA,-0.263
16,TTGGTGTCAAAACTCAGCCCTC,-0.687
